Results from ChEMBL document CHEMBL3988442, “University of Dundee, Small-Polar-MMV Screening Library” (2021).
About 300 (0.45%) of roughly 67,000 compounds showed an effect of 50% or more. The list comes from a sample in which strong results are over-represented; it also holds similar structures and randomly drawn compounds.

Target: Polyketide synthase Pks13 (Mycobacterium tuberculosis (strain ATCC 25618 / H37Rv)) (UniProt I6X8D2)
Experiment: Mycobacterium tuberculosis Polyketide synthase 13 Thioesterase (PKS13)
Type: functional
Design: scale not given: in the data most compounds retested in dose-response had high values
Conditions: 30 µM

Polyketide synthase Pks13 (Mycobacterium tuberculosis (strain ATCC 25618 / H37Rv)), sequence (I6X8D2 whole entry): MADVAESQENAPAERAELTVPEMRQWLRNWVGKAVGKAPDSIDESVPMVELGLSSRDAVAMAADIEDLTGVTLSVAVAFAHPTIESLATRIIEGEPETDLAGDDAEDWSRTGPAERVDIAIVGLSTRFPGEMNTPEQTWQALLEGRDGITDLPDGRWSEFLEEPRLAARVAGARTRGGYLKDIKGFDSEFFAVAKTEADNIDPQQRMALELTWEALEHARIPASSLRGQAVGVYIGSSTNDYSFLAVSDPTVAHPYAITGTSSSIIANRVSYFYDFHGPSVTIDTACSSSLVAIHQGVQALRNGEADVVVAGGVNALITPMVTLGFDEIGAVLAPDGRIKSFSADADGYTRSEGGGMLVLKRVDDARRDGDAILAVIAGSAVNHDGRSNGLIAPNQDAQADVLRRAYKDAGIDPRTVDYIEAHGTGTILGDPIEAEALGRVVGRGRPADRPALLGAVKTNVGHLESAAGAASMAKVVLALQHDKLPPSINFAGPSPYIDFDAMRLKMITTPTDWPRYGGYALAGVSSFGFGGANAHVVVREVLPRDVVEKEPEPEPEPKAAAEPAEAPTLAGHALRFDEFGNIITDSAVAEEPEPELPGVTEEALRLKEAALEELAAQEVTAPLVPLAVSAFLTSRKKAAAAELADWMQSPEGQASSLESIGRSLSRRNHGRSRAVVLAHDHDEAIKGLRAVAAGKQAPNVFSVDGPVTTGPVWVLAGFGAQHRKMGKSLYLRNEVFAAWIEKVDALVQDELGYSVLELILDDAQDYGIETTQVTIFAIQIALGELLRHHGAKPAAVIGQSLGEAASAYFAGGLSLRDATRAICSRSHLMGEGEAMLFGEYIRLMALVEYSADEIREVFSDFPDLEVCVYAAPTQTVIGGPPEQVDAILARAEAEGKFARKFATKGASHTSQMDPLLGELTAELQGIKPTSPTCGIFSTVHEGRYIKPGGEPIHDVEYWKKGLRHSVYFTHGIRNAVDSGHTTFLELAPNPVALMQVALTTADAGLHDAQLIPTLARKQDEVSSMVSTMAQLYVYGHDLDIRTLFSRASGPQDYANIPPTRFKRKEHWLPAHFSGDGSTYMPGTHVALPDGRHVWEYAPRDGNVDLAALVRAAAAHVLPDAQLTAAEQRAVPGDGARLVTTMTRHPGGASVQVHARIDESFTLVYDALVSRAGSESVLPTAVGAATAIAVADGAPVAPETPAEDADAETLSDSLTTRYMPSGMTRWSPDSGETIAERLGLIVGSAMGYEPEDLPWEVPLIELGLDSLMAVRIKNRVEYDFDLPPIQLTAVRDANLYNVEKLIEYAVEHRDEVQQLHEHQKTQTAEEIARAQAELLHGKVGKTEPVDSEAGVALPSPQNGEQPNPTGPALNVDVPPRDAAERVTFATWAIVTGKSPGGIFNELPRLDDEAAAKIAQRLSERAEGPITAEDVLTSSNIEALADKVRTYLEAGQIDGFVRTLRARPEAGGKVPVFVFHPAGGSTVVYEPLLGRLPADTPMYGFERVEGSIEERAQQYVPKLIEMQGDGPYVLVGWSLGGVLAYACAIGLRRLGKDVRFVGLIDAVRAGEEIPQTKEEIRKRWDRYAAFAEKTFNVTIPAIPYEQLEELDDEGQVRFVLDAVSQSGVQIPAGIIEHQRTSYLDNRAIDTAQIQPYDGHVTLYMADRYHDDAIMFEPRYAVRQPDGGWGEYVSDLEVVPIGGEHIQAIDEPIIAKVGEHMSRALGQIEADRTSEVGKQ

| SMILES | Percent Effect [%] |
| --- | --- |
| O=C([C@@H]1C[C@@H]2CCN(Cc3ccccn3)C[C@H]2O1)N1CCCO1 | -7.04 |
| CC(NC(=O)N1CCC(CO)CC1)c1csc2ccccc12 (stereo not drawn) | 53 |
| O=C(O)c1cn(-c2ccccn2)c(=O)c2ccccc12 | 57 |
| CN(Cc1cncnc1)[C@@H]1CN(C(=O)C2CC2)[C@@H]2CCCO[C@H]12 | -10.1 |
| CNC(=O)CC1CC2(CCN(c3ncccn3)CC2)c2ccccc21 (stereo not drawn) | -25.9 |
| Cc1nc(C)c(CNC(=O)N2CCN(c3ccc(Cl)cn3)CC2)s1 | 14.6 |
| COC(=O)CNC(=O)c1sc(-c2ccc(Cl)s2)nc1C | 51.9 |
| O=C(c1ccncc1)N1C[C@@H]2CC[C@H](C1)N(S(=O)(=O)c1cccnc1)C2 | -25.8 |
| CCCNC(=O)c1cc2c(nc1O)CCC(C)C2 (stereo not drawn) | -24.6 |
| CC1=N[C@@]2(CC[C@@H]3CN(CC(=O)N(C)C)C[C@@H]32)C(=O)N1CC(C)C | -5.03 |
| CC(C)c1cc(C(=O)N2CCN(CC3CC3)[C@@H]3CS(=O)(=O)C[C@@H]32)on1 | -6.23 |
| CC1(C)OCC(CNC(=O)c2cnn(-c3ccc(Cl)cc3)c2N)O1 (stereo not drawn) | -15.3 |
| Cc1cc(S(=O)(=O)Nc2cccc(I)c2)sc1C(=O)O | 70 |
| CSc1ccc2cc(CN(C)CCCN(C)C)c(=O)[nH]c2c1 | 6.22 |
| CC1=N[C@@]2(CC[C@@H]3CN(S(=O)(=O)C4CC4)C[C@@H]32)C(=O)N1CC(C)C | -51.1 |
| CCOc1cc(C(=O)n2cc(C)cn2)cc(OCC)c1OCC | 53.3 |
| O=C1CC[C@H]2CN(Cc3cccc(F)c3)CC[C@H]2N1CCc1c[nH]cn1 | -22.1 |
| CCNC(=O)c1nnc2ccc(N3CCOCC3)cc2n1 | 48.2 |
| Cc1cc(NC(=O)CN2CCC(N3CCNC3=O)CC2)on1 | -25.3 |
| CCc1ccc(C(O)CN2CCN(c3cccc(OC)c3)CC2)cc1 (stereo not drawn) | 56.5 |
| COc1ccccc1N1CCC(CNS(=O)(=O)c2cccs2)C1 (stereo not drawn) | 80.9 |
| O=C(C[C@H]1[C@H]2CN(C(=O)CO)C[C@@H]12)Nc1cccnc1 | -10.3 |
| COc1ncccc1CN1C[C@H]2C[C@@H](C(=O)NCC3CC3)N(C)[C@H]2C1 | -7.18 |

| SMILES | Percent Effect [%] |
| --- | --- |
| Cc1cccc(CO[C@@H]2CC[C@H]3[C@H]2OCCN3Cc2nccs2)n1 | -27.1 |
| Cc1csc2ncc(-c3ccnc(N4CCCC4)n3)c(=O)n12 | 137 |
| O=C(O)CSc1nccc(-c2ccc3c(c2)OCO3)n1 | 51.8 |
| Cn1ccnc1C(=O)N1C[C@@H]2CCN(c3cnccn3)C[C@@H]2C1 | 124 |
| CN(C)C(=O)CN1C[C@@H]2CC[C@H](C1)N(Cc1ccccc1C#N)C2 | 6.99 |
| O=C1CC(c2cccc(Cl)c2)c2snc(C(=O)O)c2N1 (stereo not drawn) | -0.952 |
| COCCc1noc(-c2cn(Cc3ccc(OC)cc3)nn2)n1 | -2.84 |
| Cn1ncc2c1CN(Cc1ccc(F)cc1)CC2COCC1CC1 (stereo not drawn) | -20.5 |
| CN(C)C(=O)N[C@@H]1CN(C2CCOCC2)[C@@H]2CCCO[C@@H]21 | -25.3 |
| Cc1ccccc1-n1cc(CN(C)C[C@@H]2CCCN3CCCC[C@H]23)cn1 | -16.8 |
| CN1C(=O)C[C@@H]2[C@@H]1CCN2S(=O)(=O)Cc1ccccc1 | -11.3 |
| Cc1ccnc(NC(=O)c2ccc(Cl)o2)c1 | -6.1 |
| CC(=O)N1C[C@@H](F)[C@@H](OCc2nc3ccc(C#N)cc3[nH]2)C1 | -28.7 |
| CCn1cc(-c2cc(-c3cc(CN(C)C)cs3)nc(N)c2C#N)c(C)n1 | 76.9 |
| CNc1ncc(CN(C)C(=O)c2cccc(-n3cnnc3)c2)cn1 | -1.45 |
| Cc1cc(C(=O)N2CC[C@H]3[C@H](C[C@@H](CN4CCCC4)N3C)C2)c(C)o1 | -16.7 |
| O=C1CCCN1Cc1ncn2c1CN(C(=O)NC1CCCCC1)CCC2 | 29 |
| Cc1cc(CN2CC[C@@H]3O[C@@H](c4nnc(C)o4)C[C@H]3C2)no1 | -7.21 |
| COc1cccc(-c2cc(NCCN(C)C)nc3[nH]ccc23)n1 | 7.82 |
| O=C(O)c1csc(S(=O)(=O)Nc2cccc(OC(F)F)c2)c1 | 24.7 |
| CNc1ncc(CN(C)C(=O)c2cccc(Cn3cccn3)c2)cn1 | 118 |
| CCOC(=O)N1CCN(C(=O)c2cc(OCC)c3ccoc3c2)CC1 | 22.8 |
| CCc1n[nH]c(C2CN(C(=O)c3ncoc3CC)CCO2)n1 (stereo not drawn) | -48.2 |

| SMILES | Percent Effect [%] |
| --- | --- |
| Cc1oc(-c2nc(C#N)c(NC3CC3)o2)cc1S(=O)(=O)N1CCCC1 | -2.87 |
| Cc1cc(C)n(-c2cncc(NCCNC(=O)C(C)(C)C)n2)n1 | 27 |
| CCN1C(=O)CC[C@@H]2[C@H]1CCN2S(=O)(=O)c1cccs1 | -25.3 |
| Cn1cccc1C(=O)N1C[C@H]2CC[C@@H]1CN(Cc1cscn1)C2 | -21.5 |
| Cc1c(C(=O)N2CCOCC2)nnn1-c1ccc2ncccc2c1 | 67.3 |
| Cc1noc(C)c1CN1CC[C@H]2[C@H]1CCN2CC1CCOCC1 | 10.3 |
| Cn1cc(C2CCCN2C(=O)Cn2c(=O)oc3ccccc32)cn1 (stereo not drawn) | -24.9 |
| COC(=O)CNC(=O)c1scnc1C | -29.3 |
| CC(C)N1Cc2cccc(NCC(=O)N(C)C)c2C1 | -31.9 |
| O=C(c1ccnnc1)N1C[C@H](Oc2cccnc2)[C@H]2OCCC[C@H]21 | -7.04 |
| CCC1(C)Cc2ccccc2-c2nc(NCCCO)nc(O)c21 (stereo not drawn) | 37.9 |
| COCCN1C[C@@H]2CN(c3ncc(F)cn3)C[C@@H]2C1=O | -5 |
| Cc1nc(CO[C@H]2CN(C(=O)c3ccc[nH]3)[C@@H]3COC[C@H]23)cs1 | -11.9 |
| NCC1[C@H]2CN(Cc3cccc(Cl)c3)C[C@@H]12 (stereo partly drawn) | -29.5 |
| CC(=O)N1C[C@@H](c2ccsc2)[C@@H]2CN(CC3CCCCC3)CC[C@@H]21 | 18 |
| O=C(Cc1ccccn1)N1CCC2(CC1)[C@H](O)C[C@@H]2O | 7.55 |
| CCn1cc(-c2cc(-c3cc(CC(=O)O)cs3)nc(N)c2C#N)c(C)n1 | -51.8 |
| Cc1nc(CN(C)C(=O)NC(C)c2ccc3c(c2)OCCO3)cs1 (stereo not drawn) | 58 |
| CCN(Cc1nc2c(cnn2C)c(=O)[nH]1)c1ccccc1 | 66.8 |
| NC(=O)COc1ccc(CN2CC[C@@]3(O)CCCC[C@H]3C2)cc1Cl | -1.23 |
| CCOC(=O)[C@@H]1[C@@H](c2ccccc2)CN2CCN(S(C)(=O)=O)C[C@H]12 | -1.54 |
| O=C(C[C@@H]1COC[C@H]2CN(C(=O)c3cccnc3)C[C@@H]12)N1CCOCC1 | -5.25 |
| O=S1(=O)C[C@@H]2[C@H](C1)N(Cc1ncc[nH]1)CCN2C/C=C/c1ccccc1 | 5.07 |

| SMILES | Percent Effect [%] |
| --- | --- |
| CNC(=O)c1cc2c(nc1NCC1CC1)CCNCC2 | 81.7 |
| CCCOc1ccc(CNc2cncc(-n3cccn3)n2)cc1 | 34.6 |
| Cn1cc(C[C@H]2[C@H](N3CCOCC3)CCN2c2ncc(F)cn2)cn1 | 56 |
| CN(C)CCNC(=O)[C@H]1C[C@H]2CN(c3ncccn3)C[C@H]2N1C | -18.5 |
| CC(C)Nc1nc2c(cc1C(=O)NCC1CC1)CCNCC2 | 51.7 |
| CN1CCC(NC(=O)c2cc(Br)cc(Cl)c2O)C1=O (stereo not drawn) | 11.6 |
| COc1cc(N2C[C@H]3CCC[C@@H](CN(C)C4CC4)[C@H]3C2)ncn1 | -5.89 |
| O=C1[C@H]2CN(c3ncccn3)C[C@H]2CN1CCN1CCCC1 | -2.18 |
| c1cnc(NC[C@H]2OC[C@@H]3CCN(Cc4cccnc4)C[C@@H]32)nc1 | -692 |
| CCS(=O)(=O)N1CCc2cc(C(=O)N(C)C)c(NCC3CC3)nc2CC1 | -30.5 |
| CCN(CC)c1nc2sc(C(=O)NC(C)(C)C(=O)OC)cc2s1 | 39.6 |
| O=C(C1CC1)N1CC[C@H]2C(=O)N(c3ccsc3)CCO[C@H]2C1 | -24.6 |
| CCc1nc(N2CCCC(CO)(CCOC)C2)ncc1C (stereo not drawn) | -19.2 |
| CO[C@H]1CC[C@H]2[C@H]1OCCN2C(=O)c1ccc(C)nc1 | -32.1 |
| CC1(NC(=O)Cc2csc(NC(=O)c3ccccc3)n2)CCS(=O)(=O)C1 (stereo not drawn) | 51.1 |
| CNC(=O)CN1CC[C@H]2CN(C(=O)c3cccc(C)c3)C[C@H]2C1 | -11 |
| CNC(=O)c1cc2c(nc1NC(C)C)CCNCC2 | 73.6 |
| CCOC(=O)[C@@H]1[C@@H](c2ccccc2)CN2CCN(C(=O)C3CC3)C[C@H]12 | -34.9 |
| CC(=O)N1CCO[C@@H]2CN(C(=O)c3ccccc3)CC[C@@H]2C1 | 7.28 |
| CCOc1c(Br)cc(/C=C/c2ncc(C(=O)O)s2)cc1OC | -5.74 |
| O=C(NC[C@H]1C[C@@H]2CN(C(=O)c3ccno3)C[C@@H]2O1)C1CCC1 | -26.6 |
| COc1ccnc(N2C[C@@H]3CC[C@H](C2)N(CC2CC2)C3)n1 | -40.5 |
| COc1cccc(-c2cc(NCC(=O)O)nc3[nH]ccc23)n1 | 58.3 |

| SMILES | Percent Effect [%] |
| --- | --- |
| c1ccc2c(c1)CN(c1ncnc3c1CCNC3)CCO2 | -34 |
| COCCN1CCO[C@@H]2CN(Cc3ccc(C)s3)C[C@@H]2C1 | -27.7 |
| CC(=O)N1CCC(c2cc(C(F)(F)F)n3ccnc3n2)CC1 | 41.8 |
| CCC(CNc1ncnc2oc(C)nc12)Cc1ccccc1 (stereo not drawn) | -13.8 |
| Cc1noc([C@H]2COC[C@H]3CN(C(=O)Cc4ccsc4)C[C@H]32)n1 | -1.57 |
| Cc1ccc(OCc2occc2C(=O)N2C[C@@H]3[C@@H](CN(C)C)[C@@H]3C2)cc1 | -36.4 |
| COc1ccc(C(=O)Nc2cccc(SC)c2)c(OC)n1 | -19.8 |
| Fc1ccc(CN2CCO[C@H]3[C@H](OCC4CC4)CC[C@@H]32)cc1 | -2.1 |
| CCC(O)CN1CCN(C(=O)c2ccc(N(C)C)nn2)CC1 (stereo not drawn) | 5.36 |
| COc1cccc(-c2noc(-c3ccc(NCC(C)C)nc3)n2)c1OC | 66 |
| CCOc1cc(C)ccc1NS(=O)(=O)c1cc(C)c(C(=O)O)s1 | -26.3 |
| Cc1cccc(CN2C(=O)CC[C@@H]3[C@H]2CCN3Cc2nccn2C)n1 | -58.5 |
| CSCC(=O)N1C[C@H]2CC[C@@H]1CN(C1Cc3ccccc3C1)C2 | -8.9 |
| Cc1cnc(N2CCC3(CCN(CC4CC4)C3=O)CC2)nc1 | 71.3 |
| CCC(=O)N1CCN(Cc2cnc(C)nc2)[C@H]2CS(=O)(=O)C[C@H]21 | -6.93 |
| CN(C[C@@H]1CCC[C@@H]2CN(c3ncccn3)C[C@@H]21)C1CC1 | 75.8 |
| CCc1nc(C2CCCN2C(=O)c2nccnc2N)no1 (stereo not drawn) | 29.6 |
| CN(Cc1ccccc1)C(=O)c1nc(S(C)(=O)=O)n2ccccc12 | -33.7 |
| CC(C)CNC(=O)c1cn(-c2ccccn2)c(=O)c2ccccc12 | 42.5 |
| CCC(=O)NCC(CC)Oc1cccc(F)c1 (stereo not drawn) | -2.34 |
| O=C(c1cnn(-c2ccccc2)c1)N1CCN(c2cnccn2)CC1 | -16.8 |
